Measured values from PubChem BioAssay AID1508601 (ICCB-Longwood Screening Facility, Harvard Medical School, 2020).
The whole screen tested about 5,700 compounds, of which about 85 (1%) were called active. No stated cut-off is given here; in the data, active means p53-positive nuclei above about 36% (passing the limit was not always enough); inactive means the rest. The full list was thinned out, with actives kept by preference. Peptide text beside a SMILES is read from it.

Columns and labels:
[1] = nuclear p53 accumulation, HPV+ cells – imaging, p53-positive nuclei imaging, 24 h, 48 h (AID 1508601); settings: 24/48 h
[2] = target: Cellular tumor antigen p53 (Homo sapiens) (UniProt P04637); assay: as above; settings: 24/48 h, stronger effect = higher value
[3] = measured here: cell number at 24 h, Library stock concentration: 3.33 mM
[4] = measured here: cell number at 48 h, Library stock concentration: 3.33 mM
[5] = Library stock concentration: 3.33 mM
[6] = measured here: p53 positive nuclei at 24 h, Library stock concentration: 3.33 mM
[7] = measured here: cell number at 24 h, Library stock concentration: 80 uM
[8] = measured here: cell number at 24 h, Library stock concentration: 400 uM
[9] = measured here: cell number at 24 h, Library stock concentration: 2 mM
[10] = measured here: cell number at 24 h, Library stock concentration: 10 mM
[11] = measured here: cell number at 48 h, Library stock concentration: 80 uM
[12] = measured here: cell number at 48 h, Library stock concentration: 400 uM
[13] = measured here: cell number at 48 h, Library stock concentration: 2 mM
[14] = measured here: cell number at 48 h, Library stock concentration: 10 mM
[15] = Library stock concentration: 80 uM
[16] = Library stock concentration: 400 uM
[17] = Library stock concentration: 2 mM
[18] = Library stock concentration: 10 mM
[19] = measured here: p53 positive nuclei at 24 h, Library stock concentration: 80 uM
[20] = measured here: p53 positive nuclei at 24 h, Library stock concentration: 400 uM
[21] = measured here: p53 positive nuclei at 24 h, Library stock concentration: 2 mM
[22] = measured here: p53 positive nuclei at 24 h, Library stock concentration: 10 mM

Sequence of Cellular tumor antigen p53 (Homo sapiens) (P04637 whole entry, looked up): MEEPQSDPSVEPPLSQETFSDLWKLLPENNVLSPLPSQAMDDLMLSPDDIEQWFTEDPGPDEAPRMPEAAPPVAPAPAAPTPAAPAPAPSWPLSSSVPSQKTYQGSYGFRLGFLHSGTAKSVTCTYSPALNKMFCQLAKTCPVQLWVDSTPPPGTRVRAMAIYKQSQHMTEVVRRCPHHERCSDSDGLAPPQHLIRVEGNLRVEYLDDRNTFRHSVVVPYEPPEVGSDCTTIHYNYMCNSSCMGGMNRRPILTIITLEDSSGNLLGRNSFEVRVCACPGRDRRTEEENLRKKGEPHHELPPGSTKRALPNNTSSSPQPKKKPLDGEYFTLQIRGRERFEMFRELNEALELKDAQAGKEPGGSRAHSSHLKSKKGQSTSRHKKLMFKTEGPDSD

**Q.** Which nuclei count, normalised [1, 3] does the source give for `CC(C)c1nc(CN(C)C(=O)NC(CCN2CCOCC2)C(=O)NC(CCC(Cc2ccccc2)NC(=O)OCc2cncs2)Cc2ccccc2)cs1` (stereo not drawn) here?
**A.** 98.1%

**Q.** What about the nuclei count, normalised [1, 4] of the same compound?
**A.** 96.3%

**Q.** And the p53-positive nuclei, normalised [2, 5]?
**A.** 4.22% (inactive)

**Q.** What about the p53-positive nuclei, normalised [2, 6] of the same compound?
**A.** 4.44%

**Q.** Which nuclei count, normalised [1, 7] does the source give for `O=C(Cc1ccc(-c2ccc(OCCN3CCOCC3)cc2)cn1)NCc1ccccc1` here?
**A.** 42.9%

**Q.** And the nuclei count, normalised [1, 8]?
**A.** 41.4%

**Q.** What about the nuclei count, normalised [1, 9] of the same compound?
**A.** 40%

**Q.** And the nuclei count, normalised [1, 3]?
**A.** 41.1%

**Q.** And the nuclei count, normalised [1, 10]?
**A.** 39.3%

**Q.** And the nuclei count, normalised [1, 11]?
**A.** 27.3%

**Q.** And the nuclei count, normalised [1, 12]?
**A.** 26.6%

**Q.** And the nuclei count, normalised [1, 13]?
**A.** 28.3%

**Q.** And the nuclei count, normalised [1, 4]?
**A.** 30.8%

**Q.** What about the nuclei count, normalised [1, 14] of the same compound?
**A.** 26.9%

**Q.** What about the p53-positive nuclei, normalised [2, 15] of the same compound?
**A.** 3.36% (inactive)

**Q.** And the p53-positive nuclei, normalised [2, 16]?
**A.** 4.39% (inactive)

**Q.** And the p53-positive nuclei, normalised [2, 17]?
**A.** 2.81% (inactive)

**Q.** What about the p53-positive nuclei, normalised [2, 5] of the same compound?
**A.** 2.58% (inactive)

**Q.** What about the p53-positive nuclei, normalised [2, 18] of the same compound?
**A.** 4.55% (inactive)

**Q.** And the p53-positive nuclei, normalised [2, 19]?
**A.** -0.0362%

**Q.** What about the p53-positive nuclei, normalised [2, 20] of the same compound?
**A.** 1.51%

**Q.** What about the p53-positive nuclei, normalised [2, 21] of the same compound?
**A.** 1.32%

**Q.** What about the p53-positive nuclei, normalised [2, 6] of the same compound?
**A.** 0.97%

**Q.** What about the p53-positive nuclei, normalised [2, 22] of the same compound?
**A.** 1.31%

**Q.** For `COC(=O)C(Cc1ccccc1)NC(=O)C(N)CC(=O)O` (stereo not drawn) (H-Asp-Phe-OMe; configuration not given here), which nuclei count, normalised [1, 3] is on record?
**A.** 101%

**Q.** And the nuclei count, normalised [1, 4]?
**A.** 94.9%

**Q.** And the p53-positive nuclei, normalised [2, 5]?
**A.** -0.0669% (inactive)

**Q.** And the p53-positive nuclei, normalised [2, 6]?
**A.** -0.12%

**Q.** Which results are given for `CC(C)CC(NC(=O)C(CCc1ccccc1)NC(=O)CN1CCOCC1)C(=O)NC(Cc1ccccc1)C(=O)NC(CC(C)C)C(=O)[C@@]1(C)CO1` (stereo partly drawn)?
**A.** nuclei count, normalised [1, 3]: 36.4%; nuclei count, normalised [1, 4]: 30.5%; p53-positive nuclei, normalised [2, 5]: 104% (active); p53-positive nuclei, normalised [2, 6]: 117%

**Q.** Which nuclei count, normalised [1, 7] does the source give for `CSCCC(NC=O)C(=O)NC(CC(C)C)C(=O)NC(Cc1ccccc1)C(=O)O` (stereo not drawn) here?
**A.** 96%

**Q.** And the nuclei count, normalised [1, 8]?
**A.** 92.8%

**Q.** And the nuclei count, normalised [1, 9]?
**A.** 99%

**Q.** And the nuclei count, normalised [1, 10]?
**A.** 101%

**Q.** And the nuclei count, normalised [1, 11]?
**A.** 97.1%

**Q.** What about the nuclei count, normalised [1, 12] of the same compound?
**A.** 91.9%

**Q.** What about the nuclei count, normalised [1, 13] of the same compound?
**A.** 96.7%

**Q.** What about the nuclei count, normalised [1, 14] of the same compound?
**A.** 99.8%

**Q.** And the p53-positive nuclei, normalised [2, 15]?
**A.** -0.172% (inactive)

**Q.** What about the p53-positive nuclei, normalised [2, 16] of the same compound?
**A.** -0.159% (inactive)

**Q.** And the p53-positive nuclei, normalised [2, 17]?
**A.** -0.166% (inactive)

**Q.** And the p53-positive nuclei, normalised [2, 18]?
**A.** -0.212% (inactive)

**Q.** What about the p53-positive nuclei, normalised [2, 19] of the same compound?
**A.** -0.106%

**Q.** What about the p53-positive nuclei, normalised [2, 20] of the same compound?
**A.** -0.0972%

**Q.** And the p53-positive nuclei, normalised [2, 21]?
**A.** -0.166%

**Q.** And the p53-positive nuclei, normalised [2, 22]?
**A.** -0.105%
